Assay in all cases: glycan array binding signal (z-score within array); higher = stronger binding
Common to all, as to details: glycan notation: IUPAC condensed, linker removed

One assay addresses Fuc(a1-2)Gal(b1-3)GlcNAc. The procedure, abridged:
(§1)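 From the Consortium for Functional Glycomics database, 3228 arrays were curated, keeping only those whose protein sequence was available. Binding is given as a within-array Z-score averaged across arrays sharing a protein sequence and across linkers. Negative Z-scores can be read as non-binding.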

Assay [1] concerns the target Fuc(a1-2)Gal(b1-3)GlcNAc(b1-3)[Gal(b1-4)GlcNAc(b1-6)]Gal(b1-4)Glc. The procedure, abridged: as §1
The target in assay [2] is Fuc(a1-2)Gal(b1-3)[Fuc(a1-4)]GlcNAc. The method in brief:
as §1

Assay [3] addresses Fuc(a1-2)Gal(b1-3)[Fuc(a1-4)]GlcNAc(b1-2)Man(a1-3)[Fuc(a1-2)Gal(b1-3)[Fuc(a1-4)]GlcNAc(b1-2)Man(a1-6)]Man(b1-4)GlcNAc(b1-4)[Fuc(a1-6)]GlcNAc(b1-4)[Fuc(a1-6)]GlcNAc. The procedure, abridged: as §1
For assay [4], the target named is Fuc(a1-2)Gal(b1-3)[Fuc(a1-4)]GlcNAc(b1-3)[Fuc(a1-3)[Gal(b1-4)]GlcNAc(b1-6)]Gal(b1-4)Glc. The method in brief:
as §1

Assay [5] has as its target Fuc(a1-2)Gal(b1-4)GlcNAc(b1-2)Man. The method in brief:
as §1

In assay [6] the target is Fuc(a1-2)Gal(b1-4)GlcNAc(b1-3)Gal(b1-4)GlcNAc(b1-2)Man(a1-3)[Fuc(a1-2)Gal(b1-4)GlcNAc(b1-3)Gal(b1-4)GlcNAc(b1-2)Man(a1-6)]Man(b1-4)GlcNAc(b1-4)GlcNAc. The method in brief: as §1
The target in assay [7] is Fuc(a1-2)[Gal(a1-3)]Gal(b1-4)GlcNAc(b1-3)GalNAc. The method in brief:
as §1

For assay [8], the target named is Fuc(a1-2)[GalNAc(a1-3)]Gal. The method in brief:
as §1

In assay [9] the target is Fuc(a1-2)[GalNAc(a1-3)]Gal(b1-3)GalNAc(a1-3)[Fuc(a1-2)]Gal(b1-4)GlcNAc. The method in brief:
as §1

For assay [10], the target named is Fuc(a1-2)[GalNAc(a1-3)]Gal(b1-3)GlcNAc. The procedure, abridged:
as §1

The target in assay [11] is Fuc(a1-2)[GalNAc(a1-3)]Gal(b1-3)GlcNAc(b1-3)GalNAc. The method in brief: as §1
The target in assay [12] is Fuc(a1-2)[GalNAc(a1-3)]Gal(b1-4)[Fuc(a1-3)]GlcNAc(b1-3)GalNAc. The procedure, abridged: as §1
Assay [13] has as its target Fuc(a1-3)[Gal3S(b1-4)]GlcNAc. The method in brief:
as §1

Assay [14] has as its target Gal(a1-4)Gal(b1-3)GlcNAc(b1-2)Man(a1-3)[Gal(a1-4)Gal(b1-3)GlcNAc(b1-2)Man(a1-6)]Man(b1-4)GlcNAc(b1-4)GlcNAc. The procedure, abridged: as §1
Assay [15] addresses Gal(b1-3)GlcNAc(b1-3)Gal(b1-4)GlcNAc(b1-2)Man(a1-3)[Gal(b1-3)GlcNAc(b1-3)Gal(b1-4)GlcNAc(b1-2)Man(a1-6)]Man(b1-4)GlcNAc(b1-4)GlcNAc. The method in brief: as §1
The target of assay [16] is Gal(b1-3)[Fuc(a1-4)]GlcNAc(b1-6)GalNAc. The method in brief:
as §1

Assay [17] has as its target Gal(b1-4)GalNAc(a1-3)[Fuc(a1-2)]Gal(b1-4)GlcNAc. The method in brief:
as §1

The target in assay [18] is Gal(b1-4)GlcNAc(b1-2)[Gal(b1-4)GlcNAc(b1-6)]Man(a1-6)[Gal(b1-4)GlcNAc(b1-2)Man(a1-3)]Man(b1-4)GlcNAc(b1-4)[Fuc(a1-6)]GlcNAc. The method in brief:
as §1

The target in assay [19] is Gal(b1-4)GlcNAc(b1-3)Gal(b1-4)GlcNAc(b1-2)Man(a1-3)[Gal(b1-4)GlcNAc(b1-3)Gal(b1-4)GlcNAc(b1-2)Man(a1-6)]Man(b1-4)GlcNAc(b1-4)[Fuc(a1-6)]GlcNAc. The method in brief: as §1
The target of assay [20] is Gal(b1-4)GlcNAc(b1-3)Gal(b1-4)GlcNAc(b1-3)Gal(b1-4)GlcNAc(b1-2)Man(a1-3)[Gal(b1-4)GlcNAc(b1-3)Gal(b1-4)GlcNAc(b1-3)Gal(b1-4)GlcNAc(b1-2)Man(a1-6)]Man(b1-4)GlcNAc(b1-4)[Fuc(a1-6)]GlcNAc. The procedure, abridged:
as §1

Assay [21] concerns the target Gal(b1-4)GlcNAc(b1-3)Gal(b1-4)GlcNAc(b1-3)Gal(b1-4)GlcNAc(b1-3)Gal(b1-4)GlcNAc(b1-2)Man(a1-3)[Gal(b1-4)GlcNAc(b1-3)Gal(b1-4)GlcNAc(b1-3)Gal(b1-4)GlcNAc(b1-3)Gal(b1-4)GlcNAc(b1-2)Man(a1-6)]Man(b1-4)GlcNAc(b1-4)[Fuc(a1-6)]GlcNAc. The method in brief: as §1
Assay [22] addresses Gal(b1-4)GlcNAc(b1-3)Gal(b1-4)GlcNAc(b1-3)Gal(b1-4)GlcNAc(b1-3)Gal(b1-4)GlcNAc(b1-3)Gal(b1-4)GlcNAc(b1-2)Man(a1-3)[Gal(b1-4)GlcNAc(b1-3)Gal(b1-4)GlcNAc(b1-3)Gal(b1-4)GlcNAc(b1-3)Gal(b1-4)GlcNAc(b1-3)Gal(b1-4)GlcNAc(b1-2)Man(a1-6)]Man(b1-4)GlcNAc(b1-4)GlcNAc. The procedure, abridged:
as §1

The full list was thinned out, with the strongest signals kept by preference.

B1: SJCP1084 (Schistosoma japonicum) (protein)
chain: MRIINLVIISTALLLINLLQTKSQANGEDTKNGTPDDPGLTKSTELKVEVQALLKDKKTNMRVKWNENLLDNTKPEYHNLRDEACELLLQIVRSVVPLSQDDGECKDVTFTKYVVGTKDGAVNVKLTITFKDSVAINQKPMDLKLKLENDFKNLQSESTLKATKPTFTVKVEKRLIPISKPQTTPPTTAKNDASKENVGDIGGEDSTVPTAAPATAASANEEKDEGDKDNKDSQHPNVLTSNVNDRNLIIALVALMILAIGVALTAAVKQR
As for B1, the “glycan array binding signal (z-score)” value in the assay with Fuc(a1-2)Gal(b1-3)GlcNAc was 0.181; in assay [1], -0.827; in assay [2] it was 0.425; in assay [3], -0.159; in assay [4], -0.831; in assay [5] it was 1.24. Moreover, the “glycan array binding signal (z-score)” value in assay [6] is 4.99; in [7], -0.455; in [8], 0.405; in assay [9], -0.717; in assay [10] it was 0.643; in assay [11] it was 2.68. For the same molecule, the “glycan array binding signal (z-score)” value in assay [12] is -0.545; in assay [13], -1.01; in assay [14], 3.06; in assay [15], 0.617; in assay [16], -0.381; in assay [17], -0.495. Also, the “glycan array binding signal (z-score)” value in [18] was determined as 2.77; in [19], 4.14; in assay [20], 3.35; in assay [21], 3.73; in assay [22] it was 4.37.

These data come from the supplement of paper PMC8728848.
